{"source": "paper PMC4552634", "about": "“A New Set of Chemical Starting Points with Plasmodium falciparum Transmission-Blocking Potential for Antimalarial Drug Discovery” (PLoS ONE, 2015)", "note": "About 3,200 (25%) of roughly 13,000 compounds showed an effect of 50% or more. The list shows a part of the results."}
{"system": "P. falciparum stage V gametocytes", "design": "BacTiter-Glo ATP luminescence viability of purified stage V gametocytes in 384-well plates, per cent inhibition versus DMSO", "settings": "48 h, 5 µM; inhibitor", "units": {"% Inhibition": "%"}}
{"smiles": "O=C(O)C(F)(F)F.O=C1CCCN1CCCNCc1cccc(-c2cccc(-c3nc4cc(C(F)(F)F)ccc4[nH]3)c2)c1", "note": "[TCMDC-132754]", "% Inhibition": -20.15}
{"smiles": "O=C(NC1CCN(Cc2ccccc2)CC1)c1ccc(CNC2CCN(Cc3ccccc3)CC2)cc1", "note": "[TCMDC-140787]", "% Inhibition": 27.85}
{"smiles": "NC1=NCN(OCc2ccc(Cl)c(Cl)c2)C(N)=N1", "note": "[TCMDC-131661]", "% Inhibition": 6.901}
{"smiles": "O=C(Cc1ccc(F)cc1)NC1CCN(c2ccnc3cc(Cl)ccc23)C1", "note": "(stereo not drawn) [TCMDC-133668]", "% Inhibition": 7.133}
{"smiles": "Cc1nc(-c2ccc(-c3ccc(NC(=O)c4coc5ccc(N6CC(C)NC(C)C6)cc45)cc3)c(C)c2)no1", "note": "(stereo not drawn) [TCMDC-141309]", "% Inhibition": -4.933}
{"smiles": "Cc1cc(NCCc2ccccc2)nc(/N=C(\\N)Nc2cccc(Cl)c2)n1", "note": "[TCMDC-138364]", "% Inhibition": 54.32}
{"smiles": "COC(=O)c1cccc(CNCc2ccc(-c3ccc(-c4nc5cccc(C)c5[nH]4)s3)cc2)c1.O=C(O)C(F)(F)F", "note": "[TCMDC-132950]", "% Inhibition": 57.35}
{"smiles": "CN(C)CC(=O)Nc1ccc(Nc2nccc(NCC(O)c3ccccc3)n2)cc1", "note": "(centres unmarked) [TCMDC-136466]", "% Inhibition": -80.24}
{"smiles": "Cc1cc(=O)[nH]c(-n2nc(C)cc2NC(=O)CC(c2ccccc2)c2ccccc2)n1", "note": "[TCMDC-124944]", "% Inhibition": -15.6}
{"smiles": "COc1ccc(-c2cccc(NC(=O)c3cccs3)c2)cc1CN1CCCN(C)CC1", "note": "[TCMDC-132600]", "% Inhibition": 87.2}
{"smiles": "Nc1cnc(C#Cc2cc3ncnc(N(CCN4CCOCC4)c4ccc(OCc5cccc(F)c5)c(Cl)c4)c3s2)cn1", "note": "[TCMDC-134752]", "% Inhibition": 42.15}
{"smiles": "COc1cc2nc(N3CCC(CNC(=O)c4ccc(-c5ccc(C#N)cc5)cc4)CC3)nc(N)c2cc1OC", "note": "[TCMDC-138713]", "% Inhibition": 15.4}
{"smiles": "CCc1cccc(-n2nc(OCC(=O)NC3CCCC3)c3cccnc32)c1", "note": "[TCMDC-125160]", "% Inhibition": 5.355}
{"smiles": "CCOC(=O)c1cn(CC)c2cc(F)c(OC3CC4CCC3(C)C4(C)C)cc2c1=O", "note": "(centres unmarked) [TCMDC-124161]", "% Inhibition": -18.01}
{"smiles": "CC(=O)N(C)c1cccc(CNc2cc(C)nc(Nc3ccc(C)cc3)n2)c1", "note": "[TCMDC-134005]", "% Inhibition": 7.958}
{"smiles": "CS(=O)(=O)N(c1ccc(F)cc1)c1cc(C(=O)N[C@@H](Cc2ccccc2)[C@H](O)CNCc2cccc(C(F)(F)F)c2)cc(N2CCCC2=O)c1", "note": "[TCMDC-138920]", "% Inhibition": -15.57}
{"smiles": "CC1CCc2sc(-c3nnc(SC(C)C(=O)NC4CC4)o3)cc2C1", "note": "(centres unmarked) [TCMDC-124866]", "% Inhibition": 6.4}
{"smiles": "Cc1c(CNCCN2CCCCC2)c(C(=O)O)c(C)n1Cc1ccc(Cl)cc1", "note": "[TCMDC-125269]", "% Inhibition": 31.51}
{"smiles": "CCC[C@@H]([C@@H](CC1CCCCC1)C(=O)N[C@@H](CCOC(=O)NCC)C(=O)Nc1nccs1)N(O)C=O", "note": "[TCMDC-138145]", "% Inhibition": 41.2}
{"smiles": "c1cc(COc2ccc(C3=NCCN3)cc2)nc(COc2ccc(C3=NCCN3)cc2)c1", "note": "[TCMDC-137805]", "% Inhibition": -1.887}
{"smiles": "NC(=O)c1sc(-n2cnc3ccccc32)cc1OCc1ccccc1[N+](=O)[O-]", "note": "[TCMDC-134488]", "% Inhibition": 13.6}
{"smiles": "Cc1ccc(Nc2nnc(SCC(=O)Nc3ccc(CN4CCCC4)cc3)s2)cc1", "note": "[TCMDC-125043]", "% Inhibition": 65.4}
{"smiles": "Clc1ccc2c(N3CCCNCC3)ccnc2c1", "note": "[TCMDC-124813]", "% Inhibition": -27.2}
{"smiles": "COc1cc2c(cc1S(=O)(=O)c1ccc(COc3ccc(C(F)(F)F)cc3)cc1)CNCC2", "note": "[TCMDC-134479]", "% Inhibition": -1.894}
{"smiles": "Cc1ccc(S(=O)(=O)N(CCCN2CCN(C)CC2)Cc2csc(-c3ccc(CNCc4ccccc4)cc3)n2)cc1", "note": "[TCMDC-141602]", "% Inhibition": 64.23}
{"smiles": "Cc1ccc(CN2CCCN(Cc3cccc(NC(=O)c4ccc(-c5ccccc5)cc4)c3)CC2)cc1C", "note": "[TCMDC-141851]", "% Inhibition": -43.17}
{"smiles": "c1ccc2c(c1)CN(Cc1ccsc1)CC1(CCN(Cc3c[nH]c4cnccc34)CC1)O2", "note": "[TCMDC-133374]", "% Inhibition": -8.367}
{"smiles": "Clc1ccc2c(NCCNc3ccnc4cc(Cl)ccc34)ccnc2c1", "note": "[TCMDC-137882]", "% Inhibition": 57.8}
{"smiles": "Cc1ccnc(-n2c(C)cc(C=C3SC(=Nc4ccccc4)N(Cc4ccco4)C3=O)c2C)c1", "note": "[TCMDC-125659]", "% Inhibition": -67.39}
{"smiles": "Cc1cccc2nc(-c3ccc(-c4cccc(CN5CCC(N)C5)c4)s3)[nH]c12.O=C(O)C(F)(F)F", "note": "(centres unmarked) [TCMDC-133873]", "% Inhibition": 89.08}
{"smiles": "CC(=O)Nc1ccc(C(=O)Nc2ccc(-c3cccc(-c4nc5ccc(C(F)(F)F)cc5[nH]4)c3)cc2)cn1", "note": "[TCMDC-136829]", "% Inhibition": 5.637}
{"smiles": "Clc1ccc2c(NN=Cc3ccccc3)ccnc2c1", "note": "[TCMDC-123962]", "% Inhibition": -43}
{"smiles": "Fc1ccc2nc(-c3cccc(-c4cccc(CNCCc5ccncc5)c4)c3)[nH]c2c1", "note": "[TCMDC-132857]", "% Inhibition": -45.49}
{"smiles": "CC(CNC1CCN(CCn2c(=O)ccc3ccc(F)cc32)CC1)c1ccccc1", "note": "(centres unmarked) [TCMDC-135136]", "% Inhibition": 3.185}
{"smiles": "Cc1cc(-c2cccc(CNC3CCCC3)c2)ccc1S(=O)(=O)NCCN1CCCC1", "note": "[TCMDC-132279]", "% Inhibition": 103.9}
{"smiles": "Cc1[nH]c2ccccc2c1C(=O)C(C)Sc1nnc(-c2ccccc2Br)[nH]1", "note": "(centres unmarked) [TCMDC-125114]", "% Inhibition": 93.54}
{"smiles": "O=C(CC(=O)C(F)(F)F)c1ccccc1[N+](=O)[O-]", "note": "[TCMDC-125884]", "% Inhibition": 22.33}
{"smiles": "O=C(Cc1ccccc1)NC(c1ccc(Cl)cc1)c1ccc2cccnc2c1O", "note": "(centres unmarked) [TCMDC-124427]", "% Inhibition": 70.3}
{"smiles": "O=C(/C=C/c1ccc(Cl)c(Cl)c1)NC1CCC(CN2CCC(c3c[nH]c4cc(O)ccc34)CC2)CC1", "note": "(centres unmarked) [TCMDC-139642]", "% Inhibition": 41.76}
{"smiles": "Cc1[nH]c(C)c(-c2ccc(-c3cccc(OC(F)(F)F)c3)nc2)c(=O)c1Cl", "note": "[TCMDC-136286]", "% Inhibition": 5.058}
{"smiles": "COc1ccc(-c2ccc(NC(=O)c3ccc(C#N)cc3)c(F)c2)cc1CN(C)CCN(C)C", "note": "[TCMDC-133366]", "% Inhibition": 57.41}
{"smiles": "COc1ccccc1N1CCN(C(C(=O)NCc2ccc3c(c2)OCO3)c2ccc(C)cc2)CC1", "note": "(centres unmarked) [TCMDC-135503]", "% Inhibition": -4.748}
{"smiles": "Cn1c(-c2ccccc2)cc2c3c(=O)cc(C(F)(F)F)[nH]c3ccc21", "note": "[TCMDC-123876]", "% Inhibition": 31.04}
{"smiles": "CCN1CCN(c2cc(C)c3cc(NC(=O)C=Cc4cccc(OC)c4OC)ccc3n2)CC1", "note": "[TCMDC-123803]", "% Inhibition": -23.17}
